# CHX counter – Cycloheximide Counterscreen for Small Molecule Inhibitors of Shiga Toxin; cell reporter, cycloheximide protein synthesis inhibition counterscreen; max response, %; 300,000 tested, 12% active; AID 2314, 2010; in the data active = max response mostly above about 13%, no sharp cut-off; inactive = mostly below about 14%; also: read at 38.3 µM for the half of the compounds with a filed dose
# Shiga inhibitor – A qHTS for Small Molecule Inhibitors of Shiga Toxin. 290,000 tested, 9.2% active. inhibition, % at 38.7 µM. AID 2315, 2010. Vero cells, Shiga toxin protein synthesis inhibition reporter; in the data active = inhibition mostly above about 28%, no sharp cut-off; inactive = mostly below about 43%
# FMDV antiviral – High Throughput Screening for Foot and Mouth Disease Virus Antivirals. 410,000 tested, 1.2% active. Potency, µM (doses to about 57.9 µM), actives largely listed as inhibitors. FMDV antiviral cell-based qHTS; calls by dose curve; tested in HEK293T cells; also: read-out not given here; nearly all actives have a fitted effect of over 45% in size
# Sm TGR inh – qHTS Assay for the Inhibitors of Schistosoma Mansoni Peroxiredoxins; Schistosoma mansoni thioredoxin glutathione reductase (TGR), Q962Y6; Potency, µM (series often up to 114 µM), actives largely listed as inhibitors; purified TGR, DTNB reduction, TNB absorbance 405 nm; 360,000 tested, 3% active; active = well fitted inhibition curve with a large enough effect; inconclusive = small, poorly fitted or top-dose-only effect; inactive = no such curve, though single readings can be large or run the other way; also: nearly all actives have a fitted effect of over 60% in size
#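 Kinetic colorimetric format: TGR-catalysed, NADPH-driven DTNB reduction monitored via TNB absorbance. Enzyme dispensed at 20 nM; compound exposure 15 min at room temperature before reaction start.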
# Numbers stand for hits; i = inactive; ? = inconclusive; nt = no result shown. In the library only some 12% were active in any assay of this set; here they are far more common.
SMILES,CHX counter,Shiga inhibitor,FMDV antiviral,Sm TGR inh
CCCN(Cc1cccs1)C(=O)Nc1cc(C)ccc1OC,nt,nt,i,i
CN(C)CCNC(=O)c1ccc2c(c1)NC(=O)C(CS(=O)(=O)Cc1cccc(Br)c1)N2 (stereo not given),nt,nt,i,?
COc1cc2oc3ccc(C#Cc4ccccn4)cc3c(=O)c2cc1OC,nt,nt,i,nt
CC(C)(C)C(=O)NCC(c1ccc2c(c1)OCO2)N1CCOCC1 (stereo not given),nt,nt,i,i
Cc1ccccc1-c1noc(CCC(=O)NCc2ccco2)n1,i,i,i,28.2µM
CCCOc1ccc(C2c3c(-c4ccccc4O)n[nH]c3C(=O)N2Cc2ccncc2)cc1OCC (stereo not given),nt,nt,i,i
Cc1nc(NCc2c(F)cccc2F)sc1-c1ccn(CCN2CCOCC2)n1,nt,nt,i,nt
Cc1cnc(-n2ncc(C(=O)N(CCO)C(C)C)c2-c2cccs2)nc1-c1ccc(F)cc1,nt,nt,i,nt
O=C(NC1CC(=O)N(c2ccc(Cl)cc2)C1)c1cccs1 (stereo not given),nt,nt,i,i
COc1ccc(-c2ccc(CCC(=O)O)n2CC2CCCO2)cc1 (stereo not given),i,i,i,35µM
CCOc1ccc(-c2cn3c(n2)sc2cc(C(=O)NCCc4ccc(OC)c(OC)c4)ccc23)cc1,nt,nt,i,i
O=c1c2ccccc2nc(COc2ccccc2)n1/N=C/c1cn[nH]c1-c1ccccc1,i,43.9,i,i
CCOc1ccc(-c2nnc(-c3cccs3)o2)cc1,44.7,129.7,i,i
Cc1ccc(OCCOc2cccc(C=C3C(=O)NC(=O)NC3=O)c2)cc1,62,93,i,?
COc1ccc(CCNC(=O)c2n[nH]c3ccccc23)cc1,47,45,i,i
COc1cc(CC(=O)NCC2COc3ccccc3O2)cc(OC)c1OC (stereo not given),i,i,i,i
CC(=O)c1ccccc1OCCOCCOCCOc1ccccc1C(C)=O,i,i,?,i
CCOC(=O)c1cc(C)n(CC2CCC(C(=O)Nc3ccc(C)cc3)CC2)c1C (stereo not given),nt,nt,i,i
CCOC(=O)c1c(C)[nH]c(C(=O)CSc2ccc(Cl)cc2)c1C,22,89,i,i
O=c1oc2ccccc2cc1-c1nc2c(s1)CCc1ccccc1-2,21,i,i,?
O=c1cc(-c2ccc(O)cc2)oc2cc(O[C@H]3OC(CO)C(O)C(O)C3O)cc(O)c12 (stereo not given in full),nt,nt,i,nt
COc1cc(OC)c(C2C=C(c3ccc(C)cc3)Nc3c(C(=O)Nc4ccccc4)cnn32)cc1OC (stereo not given),nt,nt,i,i
O=C(Nc1ccccn1)c1ccc([N+](=O)[O-])cc1Cl,16,i,i,i
C#CCOCCOCCOCCNc1nc(N2CCN(C(=O)[C@H](CCCCN)n3cc([C@@H](N)CC(C)C)nn3)CC2)nc(N2CCN(C(=O)[C@H](Cc3ccc(O)cc3)n3cc([C@@H](N)CC(C)C)nn3)CC2)n1,i,i,i,i
Cc1ccc(C(=O)/C=C2\NCC(C)NC2=O)cc1 (stereo not given),i,i,i,i
SMILES,CHX counter,Shiga inhibitor,FMDV antiviral,Sm TGR inh
NC(=O)c1cc(C(=O)Cc2ccc(Cl)cc2)c[nH]1,22.6,40.4,i,i
O=[N+]([O-])c1ccc(N2N=C(c3ccccc3)CC2c2ccccc2O)cc1 (stereo not given),i,i,nt,i
CC(C)(C)Nc1nc(OCC(F)(F)F)nc(OCC(F)(F)F)n1,13,31,i,i
Cc1cc(C(=O)COC(=O)/C=C/c2cccc(F)c2)c(C)n1C,29.4,76.9,i,i
FC(F)Sc1ccc(Nc2ncnc3nc[nH]c23)cc1,36,11,i,i
O=C(c1csc(Nc2cccc3ccccc23)n1)N1CCCC1,i,i,i,i
O=C(N/N=C/c1cccnc1)c1ccc([N+](=O)[O-])cc1Cl,i,i,i,i
CCCCOC(=O)c1[nH]c2c(c1C)C(=O)CC(c1cc(OC)c(OC)c(OC)c1)C2 (stereo not given),i,i,15.8µM,i
CCN(CC)S(=O)(=O)c1ccc(/C=C/C(=O)Nc2ccc(Br)cc2F)cc1,i,i,5µM,i
COc1ccc2nc(NC(=O)c3nc(S(=O)(=O)Cc4ccc(C)cc4)ncc3Cl)sc2c1,nt,nt,i,i
CCOc1ccc(N2C(=O)CC(N(Cc3ccco3)C(C)=O)C2=O)cc1 (stereo not given),i,i,i,50.1µM
CCOc1ccccc1NC(=O)c1nc(S(=O)(=O)Cc2ccccc2)ncc1Cl,i,i,31.6µM,3.55µM
Cc1cccc(-c2cc(N)n(-c3ccccc3)n2)c1,45,65,i,i
CC(C)Cc1ccc(/C=C/C(=O)N2CCCCC2)cc1,43,67,i,i
CC(C)(C)n1cnc2cc(NCc3ccc(Br)cc3)ccc21,47,117,i,i
CCOC(=O)c1cccc(NC(=O)CSc2nnc(-c3ccoc3C)n2CCOC)c1,9.2,i,i,i
O=c1c2oc3ccccc3c2[nH]c(=S)n1-c1ccccc1,i,i,i,i
CCn1c(C)nc2cc(C(=O)N/N=C/c3ccccc3)ccc21,34,94,i,i
O=C(COc1ccc(F)cc1)OCc1cc(=O)n2nc(C3CC3)sc2n1,nt,nt,i,i
Cn1c(SCC(=O)N/N=C/C=C\c2ccco2)nc2ccccc21,i,i,i,22µM
COc1ccc(/C=C/C(=O)Oc2cccc(/C=N/NC(=O)Cc3ccc(Br)cc3)c2)cc1,49,89,i,i

# Screening data deposited in PubChem BioAssay by National Center for Advancing Translational Sciences (NCATS).
